Sampled rows, rich in hits. Any-hit rate of the full collection: about 1.7%.
GLP1R cytotox: cytotoxic in the GLP-1 receptor inverse agonist counter-screen | HEK293 cAMP-luciferase reporter cells, luminescence, 24 h | Potency, µM (titrated, usually from 38.3 µM), most hits filed as inhibitors | 0.13% of 410,000 active | AID 624418;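 further: loss of luciferase light is scored as toxicity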
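Seeding density was 200 cells/uL; after overnight-length (12 h) culture, 23 nL compounds went on for 24 h at 37 °C. Readout used a luciferase detection reagent, luminescence taken after 12 min at room temperature.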
GLP1R ag: agonists of human GLP-1 receptor; 0.007% of 380,000 active; Potency, µM (titrated, usually from 45.6 µM), hits mostly activators; HEK293 GLP-1R CRE-luciferase, luminescence, 4-6 h; cells express a hypersensitive GLP-1R form
Target sequence (P43220 whole entry, looked up): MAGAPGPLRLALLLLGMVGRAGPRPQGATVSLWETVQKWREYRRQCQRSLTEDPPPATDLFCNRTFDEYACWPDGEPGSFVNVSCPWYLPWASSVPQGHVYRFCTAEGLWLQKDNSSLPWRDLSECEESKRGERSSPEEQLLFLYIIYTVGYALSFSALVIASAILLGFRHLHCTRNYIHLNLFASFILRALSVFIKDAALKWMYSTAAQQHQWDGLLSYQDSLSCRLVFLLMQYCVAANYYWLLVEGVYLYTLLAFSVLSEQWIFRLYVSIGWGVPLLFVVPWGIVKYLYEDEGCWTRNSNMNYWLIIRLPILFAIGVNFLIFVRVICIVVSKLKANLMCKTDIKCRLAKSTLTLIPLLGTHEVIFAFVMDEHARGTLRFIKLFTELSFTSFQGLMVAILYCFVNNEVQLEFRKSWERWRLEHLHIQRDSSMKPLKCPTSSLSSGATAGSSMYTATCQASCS
GLP-1R inv ag: GLP-1 receptor (human) inverse agonism; HEK293 GLP-1R CRE-luciferase, luminescence, 24 h; GLP-1R form is constitutively active; Potency, µM (top dose mostly 38.3 µM), hits mostly inhibitors; 1.6% of 410,000 active; further: nearly all actives have a fitted effect of over 55% in size
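Seeding at 200 cells/uL, 12 h culture, 24 hr compound treatment, then luciferase reagent and a luminescence read; cells are HEK293 stably expressing a constitutively active GLP-1R plus cAMP-responsive luciferase.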
PTHR1 ag: PTHR1 (human) receptor agonism | Q03431 | HEK293 GP2 PTHR1 cells, GloSensor cAMP luminescence, 1 h | Potency, µM (highest dose often 115 µM), most hits filed as activators | 0.075% of 410,000 active | AID 743266; further: nearly all actives have a fitted effect of over 55% in size
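HEK-293-derived GP2 cells expressing PTHR1 and a GloSensor cAMP reporter, 3,000/well, plated overnight, given luciferin plus IBMX (each 0.5 mM as added) for 1 h at 37 °C, then compound for 1 h at 37 °C. Luminescence was read after 15 min at room temperature.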
Each line names hits and unclear results; the compound was inactive in the other large screens; ! = not confirmed by another sample. The call rests on the fitted dose curve; in most records, active means well fitted curve in the direction sought with a large enough effect; inconclusive means small, poorly fitted or top-dose-only effect, or another doubt; inactive means no such curve, though single readings can be large; an effect the other way counts as inactive or inconclusive.

CCOc1cccc(CN2CCCC(N3CCc4ccccc4C3)C2)c1O (stereo not given)	none
O=C(Nc1cc(C(F)(F)F)ccc1Cl)c1cc(-c2cccs2)nc2ccccc12	none (no result: GLP1R ag)
CC(CSC(=O)c1ccccc1)C(=O)N1CC(Sc2ccccc2)CC1C(=O)O (stereo not given)	none (no result: GLP1R cytotox, GLP-1R inv ag, PTHR1 ag)
Cc1c(Cl)cccc1NC(=S)N=Nc1c(O)n(CN2CCOCC2)c2ccccc12	GLP1R cytotox 1.4µM, GLP-1R inv ag inconclusive
Cc1ccc2ccc(C(Nc3ccccc3)c3ccc(C(C)C)cc3)c(O)c2n1 (stereo not given)	GLP-1R inv ag 3.5µM (no result: GLP1R ag)
COc1ccccc1CN(C)C(=O)C(c1ccccc1)c1ccccc1	GLP1R cytotox inconclusive, GLP-1R inv ag 13µM
CCN1CCN(C(=O)/C=C/c2ccc(C)o2)CC1	none
Cc1cccc(CC(C)NC(=O)c2cc(COc3ccc(C)c(C)c3)on2)n1 (stereo not given)	GLP-1R inv ag 10µM
CC(Oc1cccc(Cl)c1)C(=O)Nc1cc(S(=O)(=O)N2CCOCC2)ccc1N1CCCCC1 (stereo not given)	GLP-1R inv ag 10µM
CNC[C@@H]1CC[C@@H](N)[C@@H](O[C@H]2[C@H](O)[C@@H](O[C@H]3OC[C@](C)(O)[C@H](NC)[C@H]3O)[C@H](N)C[C@@H]2N)O1	none (no result: GLP1R cytotox, GLP-1R inv ag, PTHR1 ag)
CCOC(=O)Cn1cc2c(c1-c1ccc(Cl)cc1)c(=O)n(C)c(=O)n2C	none
Cn1c(=O)c2sccc2n2c(CCCC(=O)Nc3ccc(Oc4ccccc4)cc3)nnc12	none (no result: GLP1R ag)
CCOc1ccc(-c2cc(CCCC(=O)NCCc3ccc(SC)cc3)no2)cc1	none
O=C(CCSc1nc(-c2ccccc2)c(-c2ccccc2)o1)N1CCCCC1	GLP-1R inv ag inconclusive
N#C/C(N=Nc1ccccc1O)=N\Nc1ccccc1O	GLP1R cytotox 10µM, GLP-1R inv ag inconclusive
CN(C)S(=O)(=O)c1cccc(N=C2SCCN2Cc2ccccc2)c1	GLP-1R inv ag 11.2µM
O=[N+]([O-])c1cc(C(F)(F)F)ccc1NCCc1c[nH]c2ccc(O)cc12	none
Cc1ccccc1N1C(=O)c2cc(N)ccc2N/C1=C\F	none (no result: GLP1R cytotox, GLP-1R inv ag, PTHR1 ag)
O=C(CC1N=C2c3ccccc3N=C(SCc3ccccc3F)N2C1=O)NCc1ccc2c(c1)OCO2 (stereo not given)	none (no result: GLP1R ag)
Cc1ccc(C(=O)Nc2ccc3c(c2)N(C)C(=O)c2ccccc2S3)cc1F	GLP1R cytotox inconclusive, GLP-1R inv ag 1.78µM (no result: GLP1R ag)
COc1cccc(C(C)N(C)Cc2nc(COc3ccccc3)no2)c1 (stereo not given)	GLP-1R inv ag 10µM
CCN(CC)C(=O)c1sc2c(c1C)c(=O)n(-c1ccc(C)c(C)c1)c(=O)n2Cc1cccc(Cl)c1	GLP-1R inv ag 5.01µM (no result: GLP1R ag)
CSc1ccc(-c2nc3cccc(C)n3c2Nc2ccc3c(c2)OCO3)cc1	GLP-1R inv ag 10µM (no result: GLP1R ag)
Cc1cc(C(=O)COC(=O)C2=COCCO2)c(C)n1-c1cccc(F)c1	GLP-1R inv ag 10µM
COc1cc(NC(=O)c2cnc(N)s2)cc(C(=O)Nc2cccc(C(F)(F)F)c2)c1	GLP-1R inv ag 13µM
Cc1cc(/C=C2/SC(=S)N(c3cccc(C(F)(F)F)c3)C2=O)c(C)n1-c1cccnc1	GLP-1R inv ag 5µM
CCOC(=O)c1ccc(N2C(=O)c3n[nH]c(-c4cccs4)c3C2c2ccc(O)c(OC)c2)cc1 (stereo not given)	GLP-1R inv ag inconclusive
CCOc1cc(/C=C/C(=O)c2ccc(O)cc2)ccc1OCC(=O)N(C)C	GLP1R cytotox inconclusive, GLP-1R inv ag inconclusive
Cc1ccc(-c2nc3cccc(C)n3c2Nc2ccc3c(c2)OCO3)o1	GLP-1R inv ag inconclusive (no result: GLP1R ag)
CN(C)c1ccc(C(=O)Nc2nc3c(s2)CCCC3)cc1	GLP-1R inv ag 11µM
COc1ccc(CN2COc3ccc4c(C)cc(=O)oc4c3C2)cc1	none
CCOC(=O)C1CCCN(C(=O)c2[nH]c3ccccc3c2Sc2ccc(Cl)cc2)C1 (stereo not given)	GLP1R cytotox inconclusive, GLP-1R inv ag 11µM (no result: GLP1R ag)
Cc1noc(-c2ccccc2OCC(=O)Nc2cccc([N+](=O)[O-])c2)n1	none (no result: GLP1R ag)
COc1ccc(OCc2cc(C(=O)NCC3CCOCC3)no2)c(Cl)c1	none
C[C@H](CO)N1C[C@H](C)[C@H](CN(C)Cc2ccccc2)Oc2c(NC(=O)Nc3ccc(F)cc3)cccc2C1=O	none
CC(C)(C)c1nnc(N/N=C/c2cc(Br)ccc2O)n(N)c1=O	GLP1R cytotox inconclusive, GLP-1R inv ag 3.5µM
CCN(CC)C(=O)C1CCN(S(=O)(=O)c2c(C)noc2/C=C/c2cccc(C)c2)CC1	GLP-1R inv ag 10µM
COCCn1c(C)cc(C(=O)CSc2nnnn2C2CCCC2)c1C	GLP-1R inv ag 2.2µM
COc1cc(C2c3c(-c4c(C)cc(C)cc4O)n[nH]c3C(=O)N2Cc2ccco2)cc(OC)c1OC (stereo not given)	none (no result: GLP1R ag)
Cc1ccc(NC(=O)C2CCN(C(=O)c3cnn(-c4ccccc4)c3-n3cccc3)CC2)cc1	none (no result: GLP1R ag)
Cc1ccc(-n2cc(-c3ccccc3)c3c(NC4CCCC4)ncnc32)cc1	GLP-1R inv ag 2.5µM (no result: GLP1R ag)
Cc1ccc(-c2cc(C(=O)Nc3nccs3)c3ccccc3n2)o1	GLP-1R inv ag 10µM
COC(=O)c1c(-c2cccs2)csc1NC(=O)COc1ccc(C(C)C)cc1	none (no result: GLP1R ag)
CCCCCC(=O)N1C[C@@H](n2cc(-c3ccc(F)cc3)nn2)[C@H](O)C[C@@H]1c1ccccc1	GLP-1R inv ag inconclusive
CC(C)C(=O)NC(=S)Nc1ccc(S(=O)(=O)NC2CCCCC2)cc1	GLP-1R inv ag 10µM
CSc1cccc(NC(=O)C2CCCN(C(=O)c3cnn(-c4ccc(F)cc4)c3-n3cccc3)C2)c1 (stereo not given)	GLP-1R inv ag inconclusive (no result: GLP1R ag)
O=C(NCc1ccccc1)c1ccc2c(c1)N(Cc1ccc(F)cc1)CCS2	GLP-1R inv ag 5.6µM (no result: GLP1R ag)
CN1CCc2c(n(CC(O)CNCc3ccccc3)c3ccccc23)C1=O (stereo not given)	GLP-1R inv ag inconclusive
Cc1ccc(C)n1-c1c(C(=O)NCCCN2CCN(c3ccc(F)cc3)CC2)sc2ncccc12	none (no result: GLP1R ag)
Cc1ccc(CCNC(=O)C2CCN(c3nnc(C)c4c(C)n(-c5ccccc5)nc34)CC2)cc1	none (no result: GLP1R ag)
CCN(CC)c1ccc(/C=N/Nc2nc(C)cc(C)n2)cc1	GLP1R cytotox inconclusive, GLP-1R inv ag 11µM
O=C(CSc1nc(-c2ccccc2)c(-c2ccccc2)o1)N1CCCCC1	GLP-1R inv ag 11µM
O=C(CSc1nc(-c2ccc(Cl)cc2)cs1)Nc1cccc([N+](=O)[O-])c1	GLP-1R inv ag 10µM
FC(F)(F)c1cccc(N2CCN(C(=S)NC3CCCC3)CC2)c1	GLP1R cytotox inconclusive, GLP-1R inv ag 7.9µM
Cc1ccccc1CN(C)C(=O)COC(=O)c1ccc2[nH]c(C)c(C)c2c1	GLP-1R inv ag 8.91µM
Cc1ccc(C(CNS(=O)(=O)c2ccc(Br)cc2)N2CCN(C)CC2)cc1 (stereo not given)	GLP-1R inv ag 7.94µM
Cc1cccc(-n2cc(-c3ccccc3)c3c(NC4CCCC4)ncnc32)c1	GLP-1R inv ag inconclusive (no result: GLP1R ag)
Cc1cc(NS(=O)(=O)c2ccc3nc(-c4ccccc4)[nH]c3c2)ccc1Br	GLP-1R inv ag inconclusive

Screens deposited in PubChem by National Center for Advancing Translational Sciences (NCATS).
